Results from PubChem BioAssay (NCI).
About 83,000 compounds went through this panel and 20% of them were active in at least one assay; those are over-represented in the sample as a whole.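 Each cell line was grown in a 96-well plate and treated with one concentration of compound for 48 hours. Values below 10 were considered active.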 Active and inactive are the calls of the source.

Tests used:
Experiment in all cases: NCI-60 one-dose screen, 48 h (100 = growth as untreated, 0 = no growth, -100 = all killed)
[1] = system: NCI-H226 lung; details: 10 µM unless noted
[2] = system: NCI-H322M lung; details: 10 µM unless noted
[3] = system: HOP-62 NSCLC; details: 10 µM unless noted
[4] = system: A549/ATCC NSCLC; details: 10 µM unless noted
[5] = system: COLO 205 colon; details: 10 µM
[6] = system: HT29 colon; details: 10 µM unless noted
[7] = system: PC-3 prostate; details: 10 µM unless noted
[8] = system: TK-10 renal; details: 10 µM unless noted
[9] = system: CAKI-1 renal; details: 10 µM unless noted
[10] = system: A498 renal; details: 10 µM unless noted
[11] = system: CCRF-CEM leukemia; details: 10 µM unless noted
[12] = system: OVCAR-8 ovarian; details: 10 µM unless noted
[13] = system: OVCAR-4 ovarian; details: 10 µM unless noted
[14] = system: SK-OV-3 ovarian; details: 10 µM unless noted
[15] = system: SNB-19 CNS; details: 10 µM unless noted
[16] = system: NCI-H522 lung; details: 10 µM unless noted
[17] = system: EKVX NSCLC; details: 10 µM unless noted
[18] = system: HS 578T breast; details: 10 µM unless noted
[19] = system: HOP-92 NSCLC; details: 10 µM unless noted

Measured: growth

CC1(C)N=C(N)N=C(N)N1c1ccc(CCCCc2ccc(S(=O)(=O)F)cc2)c(Cl)c1
inactive: [1] 31.8% | [2] 43.1% | [5] 33.2% | [8] 23% | [9] 17% | [10] 37.3% | [11] 11.5% | [12] 16.5% | [13] 80.4% | [14] 42%
active: [3] 5.05% | [4] 8.36% | [6] 8.74% | [7] 7.48%

FC(F)=C(F)c1ccccc1
inactive: [1] 113% | [2] 104% | [3] 87.4% | [4] 108% | [5] 104% | [6] 104% | [15] 103% | [7] 104% | [8] 89.7% | [9] 109% | [10] 100% | [11] 80.3% | [12] 104% | [13] 111% | [14] 97.5%

C[C@@H]1O[C@@H](O[C@H]2CC[C@@]3(C)[C@H](CCC4[C@@H]3C(O)C[C@]3(C)[C@@H](c5ccc(=O)oc5)CC[C@]43O)C2)[C@H](O)[C@H](O)[C@H]1O (some centres not stated)
active: [1] -84.2% | [2] -73.9% | [3] -100% | [16] -87% | [6] -90.4% | [15] -91.1% | [7] -33.3% | [17] -58.3% | [8] -97% | [9] -68.7% | [10] -27.9% | [13] -92.9% | [14] -95.6% | [18] -9.52%

CC(=O)[O][Hg][c]1nc2c(c(=O)n(C)c(=O)n2C)n1C
inactive: [1] 108% | [2] 95.7% | [3] 120% | [4] 102% | [5] 113% | [15] 98.2% | [7] 93.7% | [8] 110% | [13] 95.1% | [14] 115% | [18] 105%

O=S(=O)(O)c1ccc(-c2ccc([As](=O)(O)O)cc2)cc1
inactive: [1] 110% | [2] 104% | [3] 98.6% | [16] 88.8% | [4] 94.4% | [5] 114% | [15] 97.7% | [17] 101% | [11] 99.7% | [12] 93.8% | [13] 99.4% | [18] 110%
active: [19] -91%

CC1(C)N=C(N)N=C(N)N1c1ccc(OCCCCNC(=O)c2ccc(S(=O)(=O)F)cc2)c(Cl)c1
inactive: [1] 117% | [2] 55.5% | [3] 102% | [4] 51% | [5] 61.7% | [6] 27.6% | [15] 103% | [7] 23.4% | [8] 57.9% | [9] 99.2% | [10] 105% | [11] 31% | [12] 32.7% | [13] 107%

Cc1ccc2oc(=O)c3c(c2c1)OC(N)=C(C#N)C3c1ccco1 (configuration not stated)
inactive: [1] 91.9% | [2] 98.8% | [19] 102% | [16] 91.6% | [4] 97% | [6] 108% | [7] 95.9% | [17] 94.9% | [8] 108% | [10] 105% | [11] 96.4% | [12] 101% | [13] 114%

O=C(/C=C/c1ccccc1)N[C@@H](CO)Cc1cnc[nH]1
inactive: [1] 94% | [2] 101% | [3] 101% | [5] 104% | [6] 105% | [7] 97.9% | [8] 93.5% | [12] 99.8% | [14] 113% | [18] 116%

O=C(NCc1ccc([N+](=O)[O-])cc1)Nc1ccc(S(=O)(=O)F)cc1
inactive: [1] 63.7% | [2] 88.3% | [3] 70.5% | [4] 75% | [5] 107% | [15] 88.6% | [8] 78.1% | [9] 78% | [10] 55.9% | [11] 81.4% | [13] 83.4% | [14] 94.9%

COc1ccc(C2SCC(=O)Nc3c2c(C)nn3-c2nc3ccc(C)cc3s2)cc1O (configuration not stated)
active: [16] 1.68%
inactive: [1] 67.6% | [2] 56.3% | [19] 28.9% | [4] 29.3% | [5] 35.1% | [6] 10.5% | [15] 53.8% | [7] 19.9% | [8] 71.6% | [10] 40.9% | [11] 27.6% | [12] 50.7% | [13] 72.7% | [14] 44.2% | [18] 42.2%
